Only some compounds are listed: those with a hit (about 4.3% of all), similar ones and a draw of the others.
sPLA2-III inh: Inhibits HGIII-sPLA2 liposome hydrolysis, primary screen. inhibition, % at 12.2 µM. AID 743126. QFRET BODIPY PC-A2 liposome hydrolysis, fluorescence. hit rate 0.56% among 370,000;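 active = inhibition above mean plus 3 SD of compounds lying within the high and low control bounds, cut at about 19% in these data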;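 note: 0% = median of test compound wells and 100% = no enzyme DMSO wells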
ADAM10 inh: ADAM10 inhibition, QFRET primary screen. O14672. inhibition, % at 7 µM. AID 720582. recombinant ADAM10, EDANS/DABCYL FRET peptide cleavage, 3 h. hit rate 0.62% among 370,000;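 active = inhibition above a per-campaign cutoff equal to the mean of compounds falling between control-based bounds plus 3 SD, cut at about 20% in these data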;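 note: 0% = DMSO wells while the 100% control is not disclosed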
GRIN3A LBD mod: NR3A (human) ligand-binding domain modulation; hit rate 2.5% among 340,000; Tm shift relative to glycine control, % at 25 µM; NR3A LBD differential scanning fluorimetry, Tm shift; 0% = protein alone, 100% = glycine-bound protein;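 active = melting temperature shift of at least 10% of the positive control shift, at one fixed dose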
ADAM17 inh: ADAM17 inhibition, QFRET primary screen | recombinant ADAM17, EDANS/DABCYL FRET peptide cleavage | inhibition, % at 6.95 µM | hit rate 0.83% among 370,000;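 active = inhibition above the mean of compounds lying between control limits plus 3 SD, set per campaign, cut at about 8.5% in these data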;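 note: 0% = DMSO-only wells as the low control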
FAS TE block: blocks the thioesterase domain of human fatty acid synthase | AID 602261 | inhibition, % at 15 µM | hit rate 0.67% among 360,000 | recombinant FAS-TE, OMFH fluorogenic substrate, fluorescence endpoint;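 active = compounds whose normalised, plate-corrected inhibition of enzyme fluorescence in the single-dose primary screen is 50% or more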;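 note: 0% = DMSO with enzyme and 100% = substrate without enzyme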
sPLA2 confirm: human GIII-sPLA2 inhibition, confirmation | recombinant hGIII-sPLA2, BODIPY PC-A2 QFRET fluorescence | shares compounds with sPLA2-III inh | hit rate 34% among 2,000 | AID 743280 | inhibition, % at 12.2 µM;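 active = mean inhibition across triplicates above the hit cutoff set in the earlier primary screen, cut at about 19% in these data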;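 note: 0% = enzyme with DMSO and 100% = DMSO wells lacking enzyme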
BODIPY interf: counter-screen for HGIII-sPLA2 inhibitors: 535nm fluorescence interference; shares compounds with sPLA2-III inh; AID 743282; inhibition, % at 12.2 µM; BODIPY FL product fluorescence interference, QFRET; hit rate 8.5% among 2,000;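 active = average inhibition above the solvent-only control mean plus 3 SD, cut at about 6% in these data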;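 note: 0% = DMSO with substrate plus product and 100% = DMSO with substrate alone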
535nm interf DR: 535nm optical interference dose response, HGIII-sPLA2 counter-screen. shares compounds with sPLA2-III inh. AID 743455. IC50, µM. BODIPY FL product fluorescence interference, cell-free. 240 tested, under 10 active;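 active = IC50 at or below 10 µM; inactive = IC50 above 10 µM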
* hit, by the source's call; . = no result given.

SMILES	sPLA2-III inh	ADAM10 inh	GRIN3A LBD mod	ADAM17 inh	FAS TE block	sPLA2 confirm	BODIPY interf	others
CC(c1ccc(Cl)cc1)N(CCN(C)C)c1ccccn1 (configuration not stated)	-5.6	-11.6	.	-3.8	.	.	.
COc1cccc(N(C)C(=O)[C@@H](C2CC2)[C@@H](O)c2ccc3ccccc3c2)c1	-8.4	9.7	.	0.6	.	.	.
CN1CCC[C@@H]1CCNC(=O)c1cccc2c1C(=O)c1ccc(N3CCCC3)cc1S2(=O)=O	77.9*	0.1	-1.1	-2.4	-17.6	-21.3	-31.3
COc1ccc(NC(=O)CSc2nncc3ccccc23)cc1	0.9	-7.2	0.2	-3.8	2.0	.	.
Cc1cccc2sc(=S)[nH]c12	24.5*	-12.4	.	-5.0	0.9	20.4*	-3.8
OC(c1cccc(Cl)c1)c1ncc(-c2ccc(C(F)(F)F)cc2)[nH]1 (configuration not stated)	.	.	.	.	13.5	.	.
CC(Sc1cccc[n+]1[O-])C(=O)Nc1cccc([N+](=O)[O-])c1 (configuration not stated)	3.5	-7.6	-0.9	-4.7	-3.8	.	.
O=C(Cc1cccs1)NNC(=S)NCc1ccc(Cl)cc1	19.3*	8.3	-2.6	2.3	-1.1	45.3*	0.2	535nm interf DR=>122
Cc1ccc(C2(C)NC(=O)N(CC(=O)N3CCN(S(=O)(=O)c4cccc(F)c4)CC3)C2=O)cc1 (configuration not stated)	-8.0	-0.2	1.6	-1.8	-0.2	.	.
COP(=O)(O)C(C)NC(=O)OCc1ccccc1 (configuration not stated)	6.4	3.8	.	0.5	.	.	.
C/C(=N\Nc1nncc2ccccc12)c1ccc(O)cc1	-1.0	-0.3	8.4	-2.5	-1.9	.	.
O=C(CSc1nnc(-c2ccccn2)n1-c1ccccc1)c1ccc2c(c1)OCO2	-10.8	2.2	.	1.8	.	.	.
CCCC(=O)OC12CCCN(C1)/C(=C/c1ccccc1)C2 (configuration not stated)	1.9	-7.9	.	0.0	.	.	.
O=C1C(NC(=O)N2c3ccccc3C=Cc3ccccc32)CCCCN1Cc1ccc(Cl)cc1 (configuration not stated)	-5.2	4.2	.	-0.1	.	.	.
C/C(=N\NC(=S)NCCc1ccccc1)c1ccc(O)cc1O	33.4*	-4.1	17.4*	4.0	15.4	40.4*	3.0	535nm interf DR=>122
NC(c1csc(NC(=O)Nc2ccccc2)n1)C1CCCCC1 (configuration not stated)	22.3*	-13.1	.	-0.3	-7.6	7.9	-12.1
O=C(NCCN1CCOCC1)c1cc(Sc2ccccc2Cl)nc2ccccc12	19.2*	-6.0	.	-5.2	.	-1.9	-17.4
COc1ccccc1C(=O)N/C(=C\c1cn(S(=O)(=O)N(C)C)c2ccccc12)C(=O)NCCN1CCOCC1	.	.	-1.6	.	-0.7	.	.
NNC(=S)NCc1ccc2c(c1)OCO2	20.0*	-16.1	-1.3	-5.5	-10.6	10.0	-5.9
CCc1nnc(NC(=O)c2ccc(Br)o2)s1	7.1	6.6	5.3	1.3	-4.6	.	.
CC(C)CC(N)c1csc(NC(=O)NCCc2ccccc2)n1 (configuration not stated)	9.4	-20.5	.	-0.3	-10.3	.	.
O=C(CN1CCN(S(=O)(=O)c2ccc(F)cc2)CC1)c1ccc(O)c(O)c1	-0.1	0.1	-2.9	-3.8	-1.9	.	.
CCSc1ncc(Cl)c(C(=O)Nc2ccccc2OC)n1	21.2*	-12.3	2.0	-10.1	-0.9	-1.3	-5.1
Cc1[nH]c2ccc(-c3n[nH]c(=S)n3C)cc2c1C	21.0*	-6.7	0.5	-2.6	-5.5	26.4*	3.6
CCOC(=O)c1cnc2ccc(OCC)cc2c1NCc1ccccc1OC	23.9*	-19.8	20.1*	-5.0	24.8	-17.0	-25.5
SMILES	sPLA2-III inh	ADAM10 inh	GRIN3A LBD mod	ADAM17 inh	FAS TE block	sPLA2 confirm	BODIPY interf	others
CC(=O)Nc1nc2c(ccc3ccccc32)s1	8.4	-5.7	-0.9	-0.6	-6.2	.	.
COc1ccc(NC(=S)NC2CC3CCC2C3)c(OC)c1 (configuration not stated)	20.7*	-13.1	-0.4	-1.7	3.0	19.7*	-1.2
O=C(CC1S/C(=N/N=C/c2cccs2)NC1=O)Nc1ccc(Cl)cc1 (configuration not stated)	-9.4	3.4	8.6	5.2	1.1	.	.
COc1ccc(-c2csc3nc(-c4ccc(C)cc4)oc(=O)c23)cc1OC	0.3	1.4	-2.4	1.2	7.1	.	.
Oc1ccccc1C=NNC(=S)Nc1ccc(F)cc1	32.0*	-43.8	14.3*	-7.2	9.1	33.2*	12.7*
N#Cc1cccc(NC(=O)C2SC(=Nc3ccccc3)C(C(=O)N3CCOCC3)=C2N)c1 (configuration not stated)	0.9	3.5	0.5	1.8	14.5	.	.
N#C[C@@H]1N[C@H](CO)[C@@H]1c1ccccc1	1.6	-5.6	.	-1.1	.	.	.
CC(C)C(=O)OCCCN1CCC2(CCC(c3ccccc3)CC2)C1=O (configuration not stated)	-3.4	1.1	.	-1.2	.	.	.
O=C1C=CC(=O)N1c1ccc2c(c1)C(NC(=O)C(F)(F)F)c1ccccc1-2 (configuration not stated)	19.4*	-7.5	-0.8	-3.5	17.3	4.2	-4.3
CN(C)c1ccc(N=Cc2nc(-c3ccccc3)oc2OC(=O)c2cccc(Cl)c2)cc1	21.7*	3.7	-2.4	-0.8	0.9	8.3	-3.8
O=C(CSCc1ccccc1)NNC(=S)Nc1cccc(Cl)c1Cl	38.0*	1.2	3.2	1.4	28.2	35.1*	3.5	535nm interf DR=>122
N#Cc1ccc(C=NN2CCCCCC2)cc1	20.7*	-5.0	2.4	-5.2	9.1	23.1*	1.7
COC(=O)[C@]12C[C@H](CC(=O)N3CCOCC3)C(=O)N(Cc3ccc4c(c3)OCO4)C1=C[C@H](COCc1ccccc1)O[C@@H]2C	6.4	-1.0	.	-3.7	.	.	.
C=CCN1C(=O)[C@@H](CC(=O)N2CCN(C(=O)C3CC3)CC2)[C@]2(C(=O)OCC)CCCCC/C=C/12	5.5	-2.0	.	-3.7	.	.	.
COc1cccc(C=NNC(=S)NC2CC3CCC2C3)c1O (configuration not stated)	26.4*	-7.0	.	-8.0	.	31.4*	7.8*
NC(c1csc(Nc2nncc3ccccc23)n1)C1CCCCC1 (configuration not stated)	19.7*	-37.5	.	-10.4	-5.3	7.6	-20.8
CCOc1ccccc1NC(=S)N1CCN(c2ccccc2)CC1	23.9*	4.8	0.3	-3.2	3.1	26.5*	-3.9
Cc1cccn2c(=O)c(/C=C(\C#N)S(=O)(=O)c3ccccc3)c(N3CCN(C)CC3)nc12	-6.8	-29.2	1.4	-9.8	7.4	.	.
COc1ccc2cc(C3(C)NC(=O)N(CC(=O)Nc4c(C)n(C)n(-c5ccccc5)c4=O)C3=O)ccc2c1 (configuration not stated)	21.0*	-2.5	0.1	-0.9	-10.3	-0.8	-21.7
Cc1cccc(NC(=S)NNC(=O)c2ccccc2OC(F)F)c1	23.3*	0.5	-2.4	2.1	-8.5	35.6*	-4.0
O=C(CSc1cccc[n+]1[O-])Nc1cc2c(cc1Cl)C(=O)c1ccccc1C2=O	19.5*	-0.8	0.2	-6.2	-10.8	-7.9	6.5*

Screening results from PubChem.
